Results taken from PubChem BioAssay (NCATS).
Unmarked numbers belong to inactive results. Records with an inconclusive call do not appear. Activity calls are given as the source filed them. Unless noted, the call rests on the fitted dose curve; in most records, active means well fitted curve in either direction with a large enough effect (not every such curve was filed as active); inconclusive means small, poorly fitted or top-dose-only effect, or another doubt; inactive means flat fitted curve, though single readings scatter.

Legend:
[1] = biological target: Lysosomal acid glucosylceramidase (Homo sapiens) (UniProt P04062); assay: Glucocerebrosidase-p2 (AID 348; in the data active means potency below about 10 µM; further: potency means the concentration at half of the fitted maximal effect); conditions: purified GBA, blue fluorogenic substrate, 40 min
Outline: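 Compounds titrated from 0.6 nM upwards against 0.2 nM enzyme in pH 5.9 citric acid/KH2PO4, taurocholate, tween-20; blue fluorogenic substrate 80 uM, 40 min room temperature, stopped and read Ex 365/Em 440 for AC50.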

[2] = AP1 Signaling Pathway (AID 357); conditions: ME-180 AP-1-bla reporter, EGF-induced, beta-lactamase ratio, 5 h; at 7.69 µM (top of the series) unless noted;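 further: ME-180 reporter cells stimulated with EGF at its EC50 level; on the % scale 0 is the no-effect control and ±100 the full control effect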
Outline: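 Modulation of EGF-driven AP-1 transcription was assessed with a beta-lactamase reporter in ME-180 cells. Compound and EC50 EGF were co-incubated 5 hours at 37 °C before 2.5-hour CCF4 loading at room temperature and dual-emission reading.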

[3] = biological target: Cytochrome P450 1A2 (Homo sapiens) (UniProt P05177); assay: p450-cyp1a2 (AID 410; calls by dose curve; further: potency means the concentration at half of the fitted maximal effect;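 on activity change, negative = inhibition: -100% = full effect of reference inhibitor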); conditions: recombinant CYP1A2, luciferin-ME demethylation, luminescence; series mostly up to 11.4 µM
Outline: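 Inhibition was calculated relative to 57 uM furafylline (full inhibition). The reaction used human CYP1A2 at 20nM with Luciferin-ME at its Km, 100uM, driven by an NADPH-regenerating system for 60 min at room temperature.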

[4] = NFAT Signaling Pathway (AID 444); conditions: Jurkat NFAT-bla M1, carbachol, beta-lactamase ratio, 5 h; at 7.69 µM (top of the series) unless noted;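 further: carbachol stimulus at about its EC50 of 1 µM final; on the % scale 0 is the no-effect control and ±100 the full control effect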
Outline: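 Read-out: CCF4 FRET ratio (460 nm/530 nm) after 1 h RT dye loading, used for %activity and AC50 from titration series. Cells: Jurkat NFAT-β-lactamase/M1 line, treated with compound plus 1 uM carbachol for 5 h, 37 °C.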

[5] = Stat Signaling Pathway (AID 446); conditions: ME-180 SIE beta-lactamase reporter, IL-6 stimulated, 5 h; at 7.69 µM (top of the series) unless noted;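 further: ME-180 cervical cancer cells given 40 pM IL-6 alongside compound; SIE-controlled beta-lactamase reporter measured as 460/530 nm FRET emission ratio; on the % scale 0 is the no-effect control and ±100 the full control effect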
Outline: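 Screening format detects activators and inhibitors alike: ME-180 SIE-bla cells stimulated at 40 pM IL-6 for 5 hrs with compound, then dual-emission beta-lactamase read at 405 nm excitation.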

[6] = biological target: Glucocorticoid receptor (Homo sapiens) (UniProt P04150); assay: GR-GFP Redistribution (AID 450;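 active means compounds whose dose series gives a full or clear partial fitted curve of increased nuclear translocation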; further: potency means the concentration at half of the fitted maximal effect); conditions: U2OS GR-GFP nuclear translocation, laser cytometry, 2 h
[7] = biological target: Mitogen-activated protein kinase 10 (Mus musculus) (UniProt Q61831); assay: JNK3 AlphaScreen Assay (AID 530); conditions: JNK3 lysate, c-Jun phosphorylation; series mostly up to 11.4 µM;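 further: kinase came from lysate of stimulated human HepG2 cells; signal reports phosphorylation of biotinylated GST-cJun 1-79 at Ser73 with 10 µM ATP; on the % scale 0 is the no-effect control and ±100 the full control effect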
Outline: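 Room-temperature AlphaScreen kinase assay; pre-activated HepG2 lysate as JNK3 source, biotin-GST-cJun(1-79) substrate, 10 uM ATP, compound 15 min preincubation.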

[8] = biological target: 3',5'-cyclic-AMP phosphodiesterase 4B (Homo sapiens) (UniProt Q07343); assay: qHTS Assay for Inhibitors of PDE-IV (AID 607; active means well fitted activation curve with a large enough effect in the main read-out, with a control signal flat, not every such curve was filed as active; further: % of control where 0% means no effect); conditions: HEK293 ACTOne CNG channel cells, membrane potential fluorescence; series mostly up to 22.9 µM
Outline: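 The readout is membrane depolarisation from a cAMP-sensing CNG channel, detected with a potential dye at ex 535/em 590. Cells were HEK293-derived (endogenous PDE-IV) at 1000 cells/well, titrated up to 22.9 uM final.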

[9] = biological target: Cytochrome P450 2D6 (Homo sapiens) (UniProt P10635); assay: qHTS Assay for Inhibitors and Substrates of Cytochrome P450 2D6 (AID 891; active means well fitted curve in the direction sought with a large enough effect; an effect the other way counts as inactive or inconclusive; further: nearly all actives have a fitted effect of over 60% in size; further: potency means the concentration at half of the fitted maximal effect); conditions: recombinant CYP2D6, luciferin-ME EGE luminescence; series mostly up to 11.4 µM
Outline: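 Human CYP2D6 (5 nM) with 30 uM Luciferin-ME EGE (at Km) in 100 mM KPO4, compound preincubated 10 min, then NADPH regeneration system for 60 min at room temperature. Luciferin read by luminescence; normalized to 1.43 uM quinidine.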

[10] = biological target: Cytochrome P450 3A4 (Homo sapiens) (UniProt P08684); assay: qHTS Assay for Activators of Cytochrome P450 3A4 (AID 885; active means well fitted curve in the direction sought with a large enough effect; an effect the other way counts as inactive or inconclusive; further: nearly all actives have a fitted effect of over 65% in size); conditions: recombinant CYP3A4, Luciferin-PPXE luminescence, 60 min; series mostly up to 11.4 µM
Outline: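 Steps: enzyme/substrate mix dispensed; compound added, 10 min RT; NADPH regeneration solution added, 60 min RT; luciferin detection buffer stops reaction; 20 min later luminescence measured.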

[11] = biological target: Cytochrome P450 2C9 (Homo sapiens) (UniProt P11712); assay: qHTS Assay for Inhibitors and Substrates of Cytochrome P450 2C9 (AID 883; active means well fitted curve in the direction sought with a large enough effect; an effect the other way counts as inactive or inconclusive; further: on the % scale 0 is the no-effect control and ±100 the full control effect; nearly all actives have a fitted effect of over 60% in size); conditions: recombinant CYP2C9, luciferin-H luminescence, 60 min; series mostly up to 11.4 µM
Outline: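 Luminescent read-out of deoxyluciferin hydroxylation, normalized to 57uM sulphaphenazole (AC100). Reaction: 10nM enzyme, 100uM Luciferin-H (equal to KM), 25mM KPO4, 10 min compound preincubation, then 60 min with NADPH regeneration, both at 37C.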

[12] = biological target: Cytochrome P450 2C19 (Homo sapiens) (UniProt P33261); assay: qHTS Assay for Inhibitors and Substrates of Cytochrome P450 2C19 (AID 899; active means well fitted curve in the direction sought with a large enough effect; an effect the other way counts as inactive or inconclusive; further: nearly all actives have a fitted effect of over 60% in size; further: potency means the concentration at half of the fitted maximal effect); conditions: recombinant CYP2C19, luciferin-H EGE luminescence; series mostly up to 11.4 µM
Outline: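 Luminescence readout of luciferin formed from 10uM Luciferin-H EGE (KM level) by 5 nM CYP2C19 in 50mM KPO4. 60 min NADPH-driven reaction at 37C after 10 min compound preincubation; data scaled to 57uM ketoconazole inhibition.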

[13] = biological target: Glucocorticoid receptor (Homo sapiens) (UniProt P04150); assay: GR-EFC Redistribution (AID 451; calls by dose curve; further: potency means the concentration at half of the fitted maximal effect); conditions: CHO-K1 GR-EFC translocation, beta-gal luminescence, 2 h
Outline: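 Translocation of GR-ED fusion to nuclear EA restores b-gal, read by luminescence after 1 h room-temperature detection. Engineered CHO-K1 biosensor cells, 1,000/well, exposed 2 h at 37 C to titrations up to 46 uM final.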

[14] = qHTS Assay for Identification of Small Molecule Agonists for Hypoxia Response Element Signaling Pathway (AID 914; active means well fitted activation curve with a large enough effect in the signal ratio, with a control signal flat, not every such curve was filed as active; the % refers to the signal ratio; further: % of control where 0% means no effect); conditions: ME-180 (cervical carcinoma) HRE-bla reporter, beta-lactamase ratio, CoCl2, 17 h; activation: active compounds read high
Outline: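 qHTS titration; ME-180 HRE-bla cells; EC50 CoCl2 co-treatment, 17 h at 37 degrees Celsius; CCF4 dye, ex 405nm, em 460nm and 530nm; %Activity from ratio; AC50.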

Sequence of Lysosomal acid glucosylceramidase (Homo sapiens) (P04062 whole entry, looked up): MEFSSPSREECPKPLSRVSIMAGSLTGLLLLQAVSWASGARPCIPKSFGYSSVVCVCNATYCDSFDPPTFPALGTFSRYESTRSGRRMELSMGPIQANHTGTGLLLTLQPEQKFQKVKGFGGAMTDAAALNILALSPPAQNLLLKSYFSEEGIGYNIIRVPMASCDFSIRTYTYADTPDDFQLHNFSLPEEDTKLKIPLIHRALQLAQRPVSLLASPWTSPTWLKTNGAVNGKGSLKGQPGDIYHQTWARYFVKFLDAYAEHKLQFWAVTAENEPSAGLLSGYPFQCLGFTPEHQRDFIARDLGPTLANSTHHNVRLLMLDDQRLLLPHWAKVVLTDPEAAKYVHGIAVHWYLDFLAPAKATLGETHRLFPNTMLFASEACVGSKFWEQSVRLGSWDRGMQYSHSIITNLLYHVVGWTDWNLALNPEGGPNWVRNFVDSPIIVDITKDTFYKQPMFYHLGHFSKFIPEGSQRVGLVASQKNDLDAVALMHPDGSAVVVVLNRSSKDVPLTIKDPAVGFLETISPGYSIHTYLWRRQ
Sequence of Cytochrome P450 1A2 (Homo sapiens) (P05177 whole entry, looked up): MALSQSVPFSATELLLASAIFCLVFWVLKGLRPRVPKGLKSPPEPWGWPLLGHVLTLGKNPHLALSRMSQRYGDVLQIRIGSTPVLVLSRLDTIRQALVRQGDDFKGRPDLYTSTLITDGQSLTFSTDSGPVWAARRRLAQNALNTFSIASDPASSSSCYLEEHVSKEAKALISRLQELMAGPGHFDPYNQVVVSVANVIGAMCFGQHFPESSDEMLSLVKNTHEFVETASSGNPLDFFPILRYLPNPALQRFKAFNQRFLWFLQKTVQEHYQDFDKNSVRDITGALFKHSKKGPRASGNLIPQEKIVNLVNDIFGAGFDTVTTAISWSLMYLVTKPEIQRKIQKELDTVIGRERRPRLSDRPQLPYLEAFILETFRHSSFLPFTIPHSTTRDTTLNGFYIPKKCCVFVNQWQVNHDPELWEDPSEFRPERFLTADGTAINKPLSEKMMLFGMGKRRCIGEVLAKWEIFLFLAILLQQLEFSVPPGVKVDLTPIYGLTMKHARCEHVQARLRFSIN
Sequence of 3',5'-cyclic-AMP phosphodiesterase 4B (Homo sapiens) (Q07343 whole entry, looked up): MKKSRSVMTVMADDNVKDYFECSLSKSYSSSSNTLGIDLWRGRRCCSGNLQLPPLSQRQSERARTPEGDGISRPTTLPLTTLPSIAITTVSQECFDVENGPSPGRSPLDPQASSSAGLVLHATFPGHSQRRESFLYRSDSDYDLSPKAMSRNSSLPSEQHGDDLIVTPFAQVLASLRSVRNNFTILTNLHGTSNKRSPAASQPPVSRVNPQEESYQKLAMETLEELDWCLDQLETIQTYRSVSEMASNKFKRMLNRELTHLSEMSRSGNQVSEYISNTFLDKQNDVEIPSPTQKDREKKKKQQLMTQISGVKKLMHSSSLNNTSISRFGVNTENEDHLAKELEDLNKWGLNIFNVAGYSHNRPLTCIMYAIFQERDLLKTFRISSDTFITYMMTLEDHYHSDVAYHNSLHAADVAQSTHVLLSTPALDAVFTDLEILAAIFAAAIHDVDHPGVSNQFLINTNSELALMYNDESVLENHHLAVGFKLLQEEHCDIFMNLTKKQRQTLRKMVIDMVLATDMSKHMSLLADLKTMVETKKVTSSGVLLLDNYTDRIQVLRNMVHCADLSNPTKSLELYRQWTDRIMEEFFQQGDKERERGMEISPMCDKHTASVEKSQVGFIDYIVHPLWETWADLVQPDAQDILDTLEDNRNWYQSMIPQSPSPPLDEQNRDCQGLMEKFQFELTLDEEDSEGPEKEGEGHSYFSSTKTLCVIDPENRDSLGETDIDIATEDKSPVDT
Sequence of Cytochrome P450 2D6 (Homo sapiens) (P10635 whole entry, looked up): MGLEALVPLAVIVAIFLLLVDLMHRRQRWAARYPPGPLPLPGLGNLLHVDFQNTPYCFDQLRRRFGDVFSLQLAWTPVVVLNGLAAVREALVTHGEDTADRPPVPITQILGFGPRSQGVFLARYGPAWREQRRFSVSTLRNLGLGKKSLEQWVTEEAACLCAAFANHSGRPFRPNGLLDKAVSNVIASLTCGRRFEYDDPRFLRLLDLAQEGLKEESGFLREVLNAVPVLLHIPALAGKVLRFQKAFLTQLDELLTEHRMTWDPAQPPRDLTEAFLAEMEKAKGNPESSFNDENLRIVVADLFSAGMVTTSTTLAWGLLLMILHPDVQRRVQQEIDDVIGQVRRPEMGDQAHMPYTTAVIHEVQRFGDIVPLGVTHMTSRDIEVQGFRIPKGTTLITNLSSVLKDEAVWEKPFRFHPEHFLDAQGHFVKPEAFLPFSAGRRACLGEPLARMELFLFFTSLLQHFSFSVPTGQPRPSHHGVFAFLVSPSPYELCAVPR
Sequence of Cytochrome P450 2C19 (Homo sapiens) (P33261 whole entry, looked up): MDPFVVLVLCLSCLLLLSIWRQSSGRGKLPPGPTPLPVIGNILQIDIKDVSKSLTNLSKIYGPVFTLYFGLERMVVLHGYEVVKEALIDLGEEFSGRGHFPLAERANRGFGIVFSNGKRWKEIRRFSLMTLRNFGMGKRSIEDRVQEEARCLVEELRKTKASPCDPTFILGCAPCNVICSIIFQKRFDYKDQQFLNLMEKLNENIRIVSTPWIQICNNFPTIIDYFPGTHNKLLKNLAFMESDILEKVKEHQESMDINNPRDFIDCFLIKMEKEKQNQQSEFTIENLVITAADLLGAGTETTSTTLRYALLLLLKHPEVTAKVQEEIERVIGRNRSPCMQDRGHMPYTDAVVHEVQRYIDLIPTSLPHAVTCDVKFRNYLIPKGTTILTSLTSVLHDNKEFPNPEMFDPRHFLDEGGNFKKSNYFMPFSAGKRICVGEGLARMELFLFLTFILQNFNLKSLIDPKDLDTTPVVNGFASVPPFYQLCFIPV
Sequence of Glucocorticoid receptor (Homo sapiens) (P04150 whole entry, looked up, the tested form may be a part): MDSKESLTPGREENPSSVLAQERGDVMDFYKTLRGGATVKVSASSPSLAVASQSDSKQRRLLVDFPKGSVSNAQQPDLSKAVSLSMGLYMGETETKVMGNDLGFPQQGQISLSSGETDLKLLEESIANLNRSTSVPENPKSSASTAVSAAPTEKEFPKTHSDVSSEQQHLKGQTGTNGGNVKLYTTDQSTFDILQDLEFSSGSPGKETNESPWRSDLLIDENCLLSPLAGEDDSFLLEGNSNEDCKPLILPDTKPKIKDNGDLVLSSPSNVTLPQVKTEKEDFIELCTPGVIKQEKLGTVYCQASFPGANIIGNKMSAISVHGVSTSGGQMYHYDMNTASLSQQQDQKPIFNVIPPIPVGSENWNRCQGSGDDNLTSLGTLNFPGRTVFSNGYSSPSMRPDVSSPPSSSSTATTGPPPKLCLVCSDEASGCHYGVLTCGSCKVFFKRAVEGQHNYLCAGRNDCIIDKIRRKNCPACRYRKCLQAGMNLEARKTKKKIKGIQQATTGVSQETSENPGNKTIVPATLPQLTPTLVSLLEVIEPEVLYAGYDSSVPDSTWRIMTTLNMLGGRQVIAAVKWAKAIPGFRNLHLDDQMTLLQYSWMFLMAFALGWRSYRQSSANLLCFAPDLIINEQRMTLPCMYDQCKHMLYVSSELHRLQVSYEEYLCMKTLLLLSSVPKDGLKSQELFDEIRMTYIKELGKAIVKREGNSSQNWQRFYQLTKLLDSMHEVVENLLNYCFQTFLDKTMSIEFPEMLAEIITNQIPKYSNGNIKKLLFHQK
Sequence of Cytochrome P450 3A4 (Homo sapiens) (P08684 whole entry, looked up): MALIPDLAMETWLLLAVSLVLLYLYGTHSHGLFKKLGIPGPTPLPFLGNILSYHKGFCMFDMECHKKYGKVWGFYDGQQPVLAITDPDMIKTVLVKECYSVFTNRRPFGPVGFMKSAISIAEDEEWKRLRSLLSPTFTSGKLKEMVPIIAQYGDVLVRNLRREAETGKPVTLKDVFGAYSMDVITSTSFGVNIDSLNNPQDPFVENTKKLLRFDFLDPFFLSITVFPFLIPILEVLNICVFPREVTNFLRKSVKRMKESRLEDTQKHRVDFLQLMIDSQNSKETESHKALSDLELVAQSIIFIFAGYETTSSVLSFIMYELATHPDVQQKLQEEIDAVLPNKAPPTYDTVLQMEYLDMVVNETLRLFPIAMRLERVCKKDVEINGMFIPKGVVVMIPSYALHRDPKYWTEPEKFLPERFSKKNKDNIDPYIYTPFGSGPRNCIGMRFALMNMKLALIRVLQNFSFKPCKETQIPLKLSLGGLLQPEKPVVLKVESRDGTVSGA
Sequence of Cytochrome P450 2C9 (Homo sapiens) (P11712 whole entry, looked up): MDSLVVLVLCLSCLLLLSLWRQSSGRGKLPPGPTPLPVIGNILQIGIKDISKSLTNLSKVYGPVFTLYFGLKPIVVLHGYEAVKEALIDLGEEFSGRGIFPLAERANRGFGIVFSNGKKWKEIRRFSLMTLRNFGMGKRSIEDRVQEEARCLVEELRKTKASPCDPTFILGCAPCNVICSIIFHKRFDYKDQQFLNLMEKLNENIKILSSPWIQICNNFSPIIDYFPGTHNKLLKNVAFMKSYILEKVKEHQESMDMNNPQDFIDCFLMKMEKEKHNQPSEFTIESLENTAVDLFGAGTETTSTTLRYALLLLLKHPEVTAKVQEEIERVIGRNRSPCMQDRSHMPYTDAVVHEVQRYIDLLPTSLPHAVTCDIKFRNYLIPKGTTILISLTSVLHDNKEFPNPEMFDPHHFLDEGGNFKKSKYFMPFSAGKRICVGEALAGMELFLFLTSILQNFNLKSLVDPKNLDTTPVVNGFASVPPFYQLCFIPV

## C[N+](C)(N)CCC[N+](C)(C)N
[1]
  Potency: > 11.4 µM
[2]
  activity change, negative = inhibition: 6.06%
[3]
  Potency: inactive
[4]
  activity change, negative = inhibition: 24.5%
[5]
  activity, negative = inhibition: 8.44%
[6]
  Potency: > 46 µM
[7]
  Potency: inactive
[8]
  Potency: inactive
[9]
  Potency: inactive

## NCCNS(=O)(=O)c1ccc(N)cc1
[1]
  Potency: > 11.4 µM
[2]
  activity change, negative = inhibition: 3.42%
[3]
  Potency: inactive
[4]
  activity change, negative = inhibition: -2.06%
[5]
  activity, negative = inhibition: 3.19%
[6]
  Potency: > 46 µM
[7]
  Potency: inactive
[8]
  Potency: inactive
[10]
  Potency: inactive

## Clc1ccc(CN2CCCN(Cc3ccc(Cl)cc3)C2c2cc3ccccc3c3ccccc23)cc1
[1]
  Potency: > 11.4 µM
[2]
  activity change, negative = inhibition: 6.24%
[3]
  Potency: 0.794 µM (active)
[4]
  activity change, negative = inhibition: -10.5%
[5]
  activity, negative = inhibition: 2.22%
[6]
  Potency: > 46 µM
[7]
  Potency: inactive
[11]
  Potency: inactive
[9]
  Potency: 0.199 µM (active)
[12]
  Potency: 0.794 µM (active)

## O=C(O)c1nc(-c2ccccc2)[nH]c1C(=O)O
[1]
  Potency: > 11.4 µM
[2]
  activity change, negative = inhibition: -6.16%
[3]
  Potency: 1 µM (active)
[4]
  activity change, negative = inhibition: -19.8%
[5]
  activity, negative = inhibition: -26.6%
[6]
  Potency: > 46 µM
[7]
  Potency: inactive
[8]
  Potency: inactive
[12]
  Potency: 3.16 µM (active)

## O=C(O)[C@H]([C@H]1NCCS1)N1Cc2ccccc2C1
[1]
  Potency: > 11.4 µM
[2]
  activity change, negative = inhibition: 11%
[3]
  activity change, negative = inhibition: -13.4% [at 2.29 µM]
[4]
  activity change, negative = inhibition: 5.16%
[5]
  activity, negative = inhibition: 2.46%
[13]
  Potency: > 9.22 µM
[7]
  Potency: inactive
[8]
  Potency: inactive
[14]
  activation: 13.9%

## OC[C@@H]1O[C@@H](O)[C@H](N=Cc2ccc3c(c2)OCO3)[C@@H](O)[C@@H]1O
[1]
  Potency: > 11.4 µM
[2]
  activity change, negative = inhibition: 5.99%
[3]
  activity change, negative = inhibition: -24.4% [at 2.29 µM]
[4]
  activity change, negative = inhibition: 3.26%
[5]
  activity, negative = inhibition: 2.95%
[6]
  Potency: > 46 µM
[7]
  Potency: inactive
[8]
  Potency: inactive
[12]
  Potency: inactive

## c1ccc(C(CCN2CC3CCC(CC3)C2)c2ccccc2)cc1
[1]
  Potency: > 11.4 µM
[2]
  activity change, negative = inhibition: 2.88%
[3]
  Potency: inactive
[4]
  activity change, negative = inhibition: -81.8% (active)
[5]
  activity, negative = inhibition: 0.0517%
[6]
  Potency: > 46 µM
[7]
  Potency: inactive
[8]
  Potency: inactive
[9]
  Potency: 0.794 µM (active)

## O=C(O)CS(=O)c1ccc2c3c(cccc13)C(=O)c1ccccc1-2 (stereo not drawn)
[1]
  Potency: > 11.4 µM
[2]
  activity change, negative = inhibition: -22.7%
[3]
  Potency: 0.0631 µM (active)
[4]
  activity change, negative = inhibition: -13.9%
[5]
  activity, negative = inhibition: 1.69%
[13]
  Potency: > 9.22 µM
[7]
  Potency: inactive
[8]
  Potency: inactive
[10]
  Potency: inactive
